Assay results published in PubChem BioAssay AID540308 (The Scripps Research Institute Molecular Screening Center, 2011).
Hit rate of the full screen: of about 360,000 compounds, about 3,500 (0.97%) were called active.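 Rule for the calls: active = activation above a per-plate cutoff, the mean activation of sample wells on that plate plus 3 SD (cut at about 8% in these data); inactive = the rest.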 Shown is part of a subset that was picked to be rich in actives.

Molecular target: Melanocortin receptor 4 (Homo sapiens) (UniProt P32245)
Sequence (P32245 whole entry, looked up): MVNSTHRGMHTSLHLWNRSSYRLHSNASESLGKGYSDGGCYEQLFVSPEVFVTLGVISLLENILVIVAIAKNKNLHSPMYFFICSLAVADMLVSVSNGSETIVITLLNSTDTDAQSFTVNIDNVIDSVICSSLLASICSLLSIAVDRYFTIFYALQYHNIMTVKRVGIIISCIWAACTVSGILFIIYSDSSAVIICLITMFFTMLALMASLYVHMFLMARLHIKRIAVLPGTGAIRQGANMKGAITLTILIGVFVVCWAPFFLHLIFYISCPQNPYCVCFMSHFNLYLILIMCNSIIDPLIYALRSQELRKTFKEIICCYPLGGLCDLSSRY
Test: activators of MC4R beta-arrestin recruitment – cell-based, luminescence, agonist arm of biased-ligand search, primary screen (AID 540308)
Details: U2OS MC4R beta-arrestin complementation, at 8.9 µM, active compounds read high, percent of melanotan II response, DMSO zero

SMILES | activation
CCc1nc2ccc(C(=O)N(C)Cc3ccco3)cn2c1N(C)C(=O)Cc1ccccc1 | -1.99% (inactive)
CCN(c1ccccc1)S(=O)(=O)c1ccc(C(=O)Nc2ccccc2OC)cc1 | 0.77% (inactive)
CC(C)Cc1ccc(-c2cc3nc(NCc4cccc(Cl)c4)ccn3n2)cc1 | -1.5% (inactive)
COc1ccc(Nc2nc(NCc3ccco3)nc(N/N=C/c3ccccc3Cl)n2)cc1 | -2% (inactive)
CC(C)c1ccc(Nc2nnc(SCC(=O)c3nnc(-c4ccccc4)o3)s2)cc1 | -0.71% (inactive)
Cc1ccc(NC(=O)CCNS(=O)(=O)c2ccc3c(c2)oc(=O)n3C)cc1C | -0.21% (inactive)
C#Cc1ccc(NC(=O)C2(C)CCN2C(=O)Cc2ccc(-c3ccccc3)cc2)cc1 (stereo unspecified) | 0.34% (inactive)
O=C(CCCN1C(=O)/C(=C\c2ccco2)SC1=S)Nc1cccc2ccccc12 | 13.9% (active)
CC1(Cc2ccccc2C#N)C(=O)Nc2ccc(-c3ccc4[nH]ccc4c3)cc21 (stereo unspecified) | -2.44% (inactive)
O=C(Nc1nnc(COc2ccccc2)s1)Nc1ccccc1F | -0.21% (inactive)
O=C(Nc1ccc(N2CCOCC2)cc1)c1cccc2c(-c3ccc(F)c(F)c3)coc12 | 3.52% (inactive)
CCCC(=O)N1CCC1(C)C(=O)Nc1ccc(-n2cncn2)cc1 (stereo unspecified) | 0.24% (inactive)
Cc1ccc([C@H]2C[C@H](O)[C@@H](n3cc(COC(=O)c4ccccc4)nn3)CN2C(=O)C2CCCCC2)cc1 | 9.82% (active)
COc1ccc(OC)c(NC(=O)C2(C)CCN2C(=O)Cc2ccccc2)c1 (stereo unspecified) | -0.64% (inactive)
O=C(O)COc1ccc(/C=N/O)cc1Br | -1.99% (inactive)
O=C(NCc1ccco1)c1cccc(-c2ccc3nncn3c2)c1 | 1.37% (inactive)
COCCNc1nc(Nc2ccccc2Cl)c2sc(-c3ccccc3)cc2n1 | 10.6% (active)
CCOC(=O)C1CCCN(C(=O)c2cccc3ccccc23)CC1 (stereo unspecified) | -0.59% (inactive)
CC(=O)c1cccc(-c2cnc3c(NC=O)cc(-c4cccc(C(=O)N(C)C)c4)cn23)c1 | 6.06% (inactive)
CSc1ncccc1C(=O)Nc1nc2ccc(F)cc2s1 | -1.02% (inactive)
Cc1ccc(CC2(C)C(=O)Nc3ccc(OC(F)(F)F)cc32)cc1 (stereo unspecified) | 6.29% (inactive)
COc1ccc(C(C)(O)c2nc(-c3ccc(C)c(C)c3)cs2)cc1 (stereo unspecified) | 0.79% (inactive)
CCOC(=O)C1(Cc2cccc(OC)c2)CCCN(C(=O)CCSC)C1 (stereo unspecified) | -1.03% (inactive)

SMILES | activation
O=C(N[C@@H](Cc1ccccc1)C(=O)OCc1ccccc1)c1nc[nH]c1C(=O)NC1CCNCC1 | -0.82% (inactive)
O=C(NCc1ccccc1)C1CCCN(S(=O)(=O)c2cccs2)C1 (stereo unspecified) | 1.44% (inactive)
COC(=O)c1cc(OCC(=O)NC2CCCc3ccccc32)cc(C(=O)OC)c1 (stereo unspecified) | -1.2% (inactive)
O=C(CSc1ccccc1)Nc1nnc(/C=C/c2ccccc2)s1 | 10.9% (active)
Cc1ccc(S(=O)(=O)NCCC(=O)Nc2cccc(S(N)(=O)=O)c2)cc1C | -1.36% (inactive)
CCOc1ccc2c(c1)cc(CN(C(=O)CC)C1CCCCC1)c1nnnn12 | 0.48% (inactive)
OC(c1ccc(Cl)cc1)c1ncc(-c2ccc(Cl)cc2)[nH]1 (stereo unspecified) | 1.64% (inactive)
NC(c1csc(NC(=O)Nc2ccccc2Oc2ccccc2)n1)c1ccccc1Cl (stereo unspecified) | 5.13% (inactive)
CCOC(=O)c1ccc(NC(=O)c2nc[nH]c2C(=O)NCc2ccccc2)cc1 | 8.44% (active)
COc1ccc(N2CCN(C(=O)CCc3nc(-c4ccc(C)cc4)no3)CC2)cc1 | -1.45% (inactive)
Cc1c(C(=O)NCc2ccc(C#N)cc2)sc(=O)n1Cc1ccc(C(=O)N(C)C)cc1 | 1.47% (inactive)
COc1ccc2nc(NC(=O)c3ccc(Br)s3)sc2c1 | 16.2% (active)
COc1cc(CNc2ncnc3c2ncn3[C@H]2CN(Cc3cccs3)C[C@@H](CO)O2)cc(OC)c1OC | 1% (inactive)
Cc1ccc(C)c(N2CCN(C(=O)CCCCCn3c(=S)[nH]c4ccc(N5CCOCC5)cc4c3=O)CC2)c1 | -2.66% (inactive)
COc1cncc(-c2cnc3sc(NCCc4ccccn4)nn23)c1 | -0.85% (inactive)
O=C(COC(=O)CNC(=O)c1ccco1)Nc1ccc(F)cc1 | -0.58% (inactive)
CC(O)(c1cccc(F)c1)c1nc(-c2ccc3c(c2)OCO3)cs1 (stereo unspecified) | 3.56% (inactive)
Cc1nn(C)c(C(=O)NNC(=S)NC2CCCCC2)c1Cl | -2.05% (inactive)
O=C(Nc1ccc(Cl)cc1)c1csc([C@@H]2O[C@H](CO)[C@H](O)[C@H](O)[C@H]2O)n1 | -0.59% (inactive)
CC(C)c1cc(C(=O)NC2CCCCCC2)c2ccccc2n1 | -0.07% (inactive)
Oc1c(Cl)cc(Cl)c(Cl)c1Cc1c(O)c(Cl)cc(Cl)c1Cl | 9.22% (active)
COc1cccc(-c2cc3nc(NCCOc4ccccc4Cl)n(C)c(=O)c3s2)c1 | 2.56% (inactive)
Cc1nc2c(OCC(=O)C(C)(C)C)cccn2c1N(C)Cc1cccs1 | -0.1% (inactive)

SMILES | activation
Cc1ccccc1CN1CCC(C(=O)Nc2ccc(Oc3cccnc3)cc2)CC1 | -3.23% (inactive)
CCC(=O)N1CCC(C)(C(=O)Nc2cc(OC)c(OC)c(OC)c2)C1 (stereo unspecified) | -0.53% (inactive)
O=C(NCc1cccnc1)c1cc(C2CCCCN2C(=O)CCc2ccccc2)on1 (stereo unspecified) | -1.7% (inactive)
CCc1nc2c(OCc3ccccc3)cccn2c1N(C)C(=O)c1ccco1 | -0.58% (inactive)
CC1(C(=O)NS(=O)(=O)c2cccc(F)c2)CCN1C(=O)Cc1cc(F)ccc1F (stereo unspecified) | -0.76% (inactive)
CCOC(=O)c1c(-c2ccc(C)cc2C)csc1NC(=O)CSc1nnnn1C | 14.8% (active)
CCc1nc2ccc(C(=O)Nc3cc(-c4ccccc4)ccc3OC)cn2c1N(CC)CC(=O)N(C)C | 1.77% (inactive)
COc1ccc(CCNC(=O)C(Sc2ccccn2)c2ccccc2)cc1OC (stereo unspecified) | -0.76% (inactive)
Cc1ccc(S(=O)(=O)N(C)CC(=O)OCC(=O)Nc2ccccc2)cc1 | -2.23% (inactive)
CSc1ccc(CN2CCC2(C)C(=O)Nc2ccc(C)c(O)c2)cc1 (stereo unspecified) | -0.16% (inactive)
NS(=O)(=O)c1ccc(NC(=S)Nc2ccc(Br)c(Cl)c2)cc1 | -1.38% (inactive)
CC(C)CNS(=O)(=O)c1ccc(CCC(=O)NCc2ccc(Cl)cc2)cc1 | 0.27% (inactive)
CCCS(=O)(=O)NC(=O)C1(C)CCCN(C(=O)c2cccs2)C1 (stereo unspecified) | -0.48% (inactive)
COc1ccc(NC(=O)C2Cc3c(-c4ccc(Cl)cc4)ccnc3O2)cc1 (stereo unspecified) | 2.27% (inactive)
CC(=O)Nc1ccc(-c2cn3cccnc3n2)cc1 | -2.81% (inactive)
COc1ccc(CCNC(=O)Nc2ccc3c(c2)c(=O)n(C)n3C)cc1OC | 1.3% (inactive)
COc1cccc(CNc2nc(NCc3ccccc3OC)nc3ccsc23)c1 | -1.7% (inactive)
C=CCn1c(SCCOc2ccc(OC)cc2)nnc1C(NC(=O)c1ccc(OC)cc1)C(C)C (stereo unspecified) | 2.5% (inactive)
COc1ccc(C(=O)n2nc(-c3ccc(C)cc3)nc2N)cc1OC | 15.4% (active)
CC(C)(C(=O)N1CCC1(C)C(=O)NS(=O)(=O)c1ccc(Br)cc1)c1ccccc1 (stereo unspecified) | -0.16% (inactive)
Cc1ccc(-n2c(SCC(=O)NCCC3=CCCCC3)nc3n[nH]c(C)c3c2=N)cc1Cl | 18.2% (active)
COc1ccc(Nc2oc(-c3ccccc3Cl)nc2C#N)cc1 | 13.3% (active)
CCOC(=O)c1cccc(NC(=O)c2ccc(F)cc2F)c1 | -1.66% (inactive)

SMILES | activation
CCOC(=O)c1c(-c2ccccc2)oc2cc(Br)c(O)c(C=O)c12 | 48% (active)
O=C(NCc1ccccc1)C1CCCN(c2nc3ccsc3c(=O)s2)C1 (stereo unspecified) | 8.43% (active)
Cc1ccc(F)c(NC(=O)CCOc2ccccc2C)c1 | -0.86% (inactive)
O=C(N/N=C\c1cccnc1)c1cc(-c2ccccc2)nc2c(Cl)cccc12 | -0.85% (inactive)
CCOC(=O)C1(C)CCCN(C(=O)c2cccc(Cl)c2)C1 (stereo unspecified) | 0.39% (inactive)
COc1cc(NC(=O)c2ccc3c(c2)OCO3)ccc1NC(=O)c1cccs1 | -0.83% (inactive)
Cc1ccc(Nc2nnc(SCC(=O)c3cc4ccccc4o3)s2)cc1C | 11% (active)
COc1cccc(-c2cnc3c(NC(C)=O)cc(-c4cc(F)ccc4OC)cn23)c1 | 29.8% (active)
Cc1ccc(S(=O)(=O)N(C)C)cc1NC(=O)COC(=O)c1c(C)noc1C | -0.85% (inactive)
CC(=O)Nc1ccc(-c2csc(NC(=O)Nc3ccccc3)n2)cc1 | 11% (active)
CS(=O)(=O)Nc1cccc(-c2cn3ccccc3n2)c1 | -3.26% (inactive)
Clc1ccccc1Nc1nc(NCc2cccs2)nc2ccsc12 | 15.7% (active)
COc1ccc(NC(=O)C2(C)Cc3c(-c4cccc(NC(C)=O)c4)ccnc3O2)cc1OC (stereo unspecified) | -2.08% (inactive)
COc1ccc(-c2cc(NC(C)=O)c3ncc(-c4cc(OC)c(OC)c(OC)c4)n3c2)cn1 | -0.61% (inactive)
CC(C(=O)Nc1ccc(O)c(C(=O)O)c1)N1C(=O)/C(=C/c2cccs2)SC1=S (stereo unspecified) | -1.84% (inactive)
COC(=O)c1ccc(S(=O)(=O)N2CCC(c3nc4ccccc4o3)CC2)cc1 | -0.95% (inactive)
O=C(Nc1ccc(Cl)c(C(F)(F)F)c1)C1Cc2c(-c3ccccc3Oc3ccccc3)ccnc2O1 (stereo unspecified) | -1.84% (inactive)
COc1ccc(-c2cc(NC=O)c3ncc(-c4ccccc4)n3c2)cc1OC | 21.5% (active)
CCOC(=O)N/N=C/c1cn(Cc2ccccc2Cl)c2ccccc12 | -2.13% (inactive)
CC1(C(=O)NS(=O)(=O)Cc2cccc(Cl)c2)CCN1C(=O)Cc1ccccc1 (stereo unspecified) | -0.92% (inactive)
CC1(C(=O)NS(=O)(=O)c2ccccc2)CCN1C(=O)c1ccccc1 (stereo unspecified) | -1.65% (inactive)
O=C(O)c1ccccc1-c1cccc2nncn12 | 1.15% (inactive)
